The text below walks through data of PubChem BioAssay.

Assay [1] can be described thus: Her2 expression decrease, cell viability multiplex – SKBR3 breast tumor cells, AlphaScreen, ATP viability, primary screen (AID 461;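 active = Her2 level under about 52% in both replicate screens, with viability over 70% of control, limit read from the data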;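 as to Her2 level: lower value means less Her2 protein in the cells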;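 as to viability: percent of carrier control wells set as 100% viability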). The conditions noted are these: SKBR3 Her2 protein level, 18-24 h, measured here: SKBR3 viability, ATP luminescence, at 10 µM. Background: Alpha assays give light when donor and acceptor beads are brought close together.
Assay [2] concerns the target Receptor tyrosine-protein kinase erbB-2 (Homo sapiens) (UniProt P04626). The description is as above. The conditions noted are these: 18-24 h, at 10 µM, stronger effect = lower value.
A short description of assay [3]: reduced viability of SK-BR-3 breast cancer cells – cell-based, 24 h, human, pilot screen (AID 572;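 active = viability at or below 10% of carrier control in both of two separate runs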;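 also: compound exposure lasted between 18 and 24 h rather than exactly 24 h; 100% = carrier-treated control wells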). The conditions noted are these: SK-BR-3 viability, CellTiter-Glo luminescence, at 10 µM, stronger effect = lower value.
The nature of assay [4]: HUVEC growth inhibition – cell-based, human, primary screen (AID 575;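 active = viability at or below 30% in both replicate assays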;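 also: 100% = median of untreated cell wells with 0.1% DMSO on each plate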). As to conditions: HUVEC proliferation, CellTiter-Glo luminescence, 72 h; at 10 µM; stronger effect = lower value. Background: Cellular ATP, detected with luciferase, serves as a proxy for viable cell number.
Assay [5] is described as follows: H69AR cell proliferation blockers – human, duplicate replicates, primary screen (AID 580;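 active = viability at or under a set limit in both replicates, limit being median viability minus 3 SD, cut at about 48% in these data, passing the limit was not always enough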;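 also: 100% = mean luminescence of untreated wells and 0% = no signal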). The conditions noted are these: H69AR lung tumor cells viability, ATP luminescence, 72 h; at 10 µM; stronger effect = lower value.
Assay [6] is described as follows: MRP1 drug-resistance reversers in H69AR cells – cell-based, doxorubicin co-treatment, pilot screen (AID 601;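 active = viability loss from added drug above about 55%, and viability with drug at most 40%, in both replicates, limit read from the data, passing the limit was not always enough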). The conditions noted are these: CellTiter-Glo, 72 h, at 10 µM; for differential viability (reversal): stronger effect = higher value.
Assay [7] is described as follows: yeast transport mutant growth inhibition pilot in 384-well plates, post-Golgi transport modulator project (AID 636; in the data active = inhibition above about 31%). As to conditions: absorbance 615 nm, about 18 h, stronger effect = higher value.
The nature of assay [8]: growth suppression of yeast trafficking mutant, preliminary HTS, modulators of trafficking downstream of Golgi apparatus project, 1536-format plate, OD 615 nm (AID 637; in the data active = inhibition above about 30%). As to conditions: yeast transport mutant growth, absorbance 615 nm, 18 h; stronger effect = higher value.
The nature of assay [9]: S. cerevisiae growth inhibition in permissive medium (OD615), pilot counter-assay for S. cerevisiae lifespan shortening project, permissive growth control (AID 705). As to conditions: OD615, 24 h, at 10 µM, stronger effect = higher value.
The nature of assay [10]: S. cerevisiae growth inhibition in restrictive medium, OD615, pilot screen, restrictive growth control, yeast lifespan reduction project (AID 706;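 active = growth inhibition above a set limit, 3 SD over mean compound inhibition, in both replicates, cut at about 43% in these data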;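 also: modified DeaD lifespan yeast strain shifted to restrictive glucose medium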). The conditions noted are these: OD615, 48 h, at 10 µM, stronger effect = higher value.
Assay [11] is described as follows: doxorubicin toxicity protection in MRP-1 cells – H69AR cells, CellTiter-Glo, duplicate, MRP-1 activator project, pilot screen (AID 807;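 active = viability increase at or above a cutoff of the median across tested compounds plus 3 SD, cut at about 8.5% in these data, passing the limit was not always enough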;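 also: compound pretreatment 18-22 h then 72 h combined with doxorubicin; 0% = doxorubicin alone and 100% = vehicle without doxorubicin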). As to conditions: H69AR viability with doxorubicin, CellTiter-Glo luminescence; at 10 µM; stronger effect = higher value.
Assay [12] can be described thus: viability of HCT116 without oncogenic beta-catenin – human colon tumor cells, pilot screen (AID 823;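 active = cell viability at or below a set limit in both duplicate runs, the limit being the all-compound median minus 4 SD, cut at about 23% in these data, passing the limit was not always enough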;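 also: 0% = wells killed by 20 µM Hyamine and 100% = untreated DMSO cell wells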). The conditions noted are these: HCT116 beta-catenin knockout viability, CellTiter-Glo, 60 h; at 10 µM; stronger effect = lower value.
A short description of assay [13]: viability of PTEN-null HCT116 cells – cell-based, HCT116 clonal line, CellTiter-Glo, pilot screen (AID 824;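 active = viability at or below 27.92% in each of two runs, the all-compound median minus 4 SD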;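 also: 0% = 20 µM Hyamine control and 100% = vehicle cell control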). As to conditions: HCT116 PTEN-deleted viability, 60 h, at 10 µM, stronger effect = lower value.
The nature of assay [14]: RAM pathway blockade in budding yeast – dse1pr::URA3 reporter, 5-FOA selection, pilot screen (AID 869;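 active = inhibition over a set limit, the all-compound mean plus 3 SD, in both replicate runs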;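 also: 0% = DMSO wells with no growth and 100% = 10 µM 1-NA-PP1 with full growth; RAM network block rescues cells from 5-FOA so hits raise OD615 growth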). The conditions noted are these: S. cerevisiae dse1pr::URA3 5-FOA growth, OD615, 2 d; at 10 µM; stronger effect = higher value; strain carries analog-sensitive mutant Cbk1 kinase.
A short description of assay [15]: RAM signaling pathway blockade in yeast – S. cerevisiae, Pdr1DBD-CYC8 efflux-inhibited sensitized strain, primary screen (AID 1298;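 active = RAM network inhibition above 8.4% in each of two replicates, 3 SD over the compound average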;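 also: 0% = DMSO untreated cells without growth and 100% = 10 µM 1-NA-PP1 full growth; higher means more yeast growth rescued from 5-FOA killing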). The conditions noted are these: S. cerevisiae cbk1-as DSE1-URA3 strain, 5-FOA growth OD615, 2 d; at 50 µM; stronger effect = higher value.
Where [16] appears, read: H69AR cells + 2 uM doxorubicin, measured here: viability with 2 uM doxorubicin, stronger effect = lower value.
[17] abbreviates: H69AR cells, compound alone cytotoxicity.

Molecules are shown by their SMILES. Inconclusive results are not listed. Active and inactive are the calls of the source.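 The calls were made as follows, unless noted: active = growth inhibition above 25% in both replicates, a cutoff set 3 SD above the mean; inconclusive = above 25% in only one replicate; inactive = the rest.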

Sequence of Receptor tyrosine-protein kinase erbB-2 (Homo sapiens) (P04626 whole entry, looked up): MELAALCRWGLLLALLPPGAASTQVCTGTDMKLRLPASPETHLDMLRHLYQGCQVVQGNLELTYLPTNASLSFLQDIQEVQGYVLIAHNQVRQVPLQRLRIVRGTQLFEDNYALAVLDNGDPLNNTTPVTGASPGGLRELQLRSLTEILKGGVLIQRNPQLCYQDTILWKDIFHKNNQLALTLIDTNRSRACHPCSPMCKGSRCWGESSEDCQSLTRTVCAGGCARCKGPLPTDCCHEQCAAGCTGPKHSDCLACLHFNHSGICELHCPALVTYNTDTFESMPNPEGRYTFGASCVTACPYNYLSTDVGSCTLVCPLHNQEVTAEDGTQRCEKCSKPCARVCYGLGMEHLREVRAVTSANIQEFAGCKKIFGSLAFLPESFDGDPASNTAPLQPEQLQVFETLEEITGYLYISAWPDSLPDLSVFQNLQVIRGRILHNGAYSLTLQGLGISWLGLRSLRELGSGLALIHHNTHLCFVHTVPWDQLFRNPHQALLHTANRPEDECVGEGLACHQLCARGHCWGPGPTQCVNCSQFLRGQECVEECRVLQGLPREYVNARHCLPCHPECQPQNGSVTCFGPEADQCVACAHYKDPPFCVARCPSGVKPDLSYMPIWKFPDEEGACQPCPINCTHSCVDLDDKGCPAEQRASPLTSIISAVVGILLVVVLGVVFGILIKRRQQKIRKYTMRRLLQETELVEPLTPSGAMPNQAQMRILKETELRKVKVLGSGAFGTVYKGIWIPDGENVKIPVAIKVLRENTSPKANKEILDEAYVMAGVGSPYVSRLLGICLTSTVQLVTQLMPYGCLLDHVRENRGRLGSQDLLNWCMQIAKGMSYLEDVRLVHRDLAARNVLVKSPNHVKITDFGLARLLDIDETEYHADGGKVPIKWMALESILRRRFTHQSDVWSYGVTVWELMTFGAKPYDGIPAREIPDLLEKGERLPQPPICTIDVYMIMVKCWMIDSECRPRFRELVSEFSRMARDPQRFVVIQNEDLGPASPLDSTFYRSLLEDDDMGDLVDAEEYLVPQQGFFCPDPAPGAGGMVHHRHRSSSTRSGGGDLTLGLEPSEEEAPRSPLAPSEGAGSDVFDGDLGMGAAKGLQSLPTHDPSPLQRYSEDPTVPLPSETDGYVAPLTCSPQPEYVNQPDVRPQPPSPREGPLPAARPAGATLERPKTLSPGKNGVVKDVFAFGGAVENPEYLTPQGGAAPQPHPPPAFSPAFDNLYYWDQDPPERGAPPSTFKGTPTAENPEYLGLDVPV

As for `CCC(C)OC(=O)C1=C(C)NC2=C(C(=O)C(C(=O)OC)C(C)C2)C1c1ccc(N(C)C)cc1` (stereo not drawn), the viability – broadly, a read-out of living cells in per cent, often relative to untreated cells – in assay [1] is 94.5%; in assay [3], 94.5% (inactive); in [4], 110% (inactive); in [5] it was 95.8% (inactive); in assay [6] (setting [16]) it was 91.5%; in [6] (setting [17]), 95.8%. For the same compound, the viability is 86% (inactive) in [12] and 75.7% (inactive) in [13]. Besides, the Her2 level in assay [2] was 108% (inactive). For the same compound, the differential viability (reversal) in [6] (H69AR cells + 2 uM doxorubicin) was 4.35% (inactive). Besides, the inhibition (as a rule, the drop in the measured response relative to a control, in per cent) is -2.11% (inactive) in [7], -5.09% (inactive) in assay [8] and 1.46% (inactive) in [14]. Moreover, the values for the growth inhibition in assay [9] and in assay [10] were -3.15% (inactive) and -7.23% (inactive), respectively. Moreover, the viability increase in assay [11] is -0.39% (inactive). For the same compound, the RAM network inhibition in assay [15] was 8.17% (inactive).
As for `CC1CCN(C(=O)CSCC(=O)Nc2nc(-c3cccs3)cs2)CC1`, the viability in [1] was 86%; in assay [3], 86% (inactive); in assay [4] it was 67% (inactive); in assay [5], 91.1% (inactive); in assay [6] (setting [16]) it was 86.6%; in assay [6] (setting [17]) it was 91.1%. The viability in assay [12] was 100% (inactive); in assay [13] it was 92.1% (inactive). Moreover, in assay [2], the Her2 level was 80.5% (inactive). In addition, the differential viability (reversal) in [6] (H69AR cells + 2 uM doxorubicin) was 4.54% (inactive). In addition, the figures for the inhibition in assay [7], in assay [8] and in assay [14] were -1.33% (inactive), -1.15% (inactive) and 0.24% (inactive), respectively. In addition, the growth inhibition in assay [9] is 1.36% (inactive); in assay [10], -5.56% (inactive). Further, the viability increase in [11] is -4.14% (inactive). Besides, the RAM network inhibition in [15] was -0.16% (inactive).
Take `Cc1ccc(C)c(S(=O)(=O)n2cnc3ccccc32)c1`: the viability is 96.5% in [1]; 96.5% (inactive) in assay [3]; 109% (inactive) in [4]; 99% (inactive) in [5]; 91.1% in assay [6] (setting [16]); 99% in assay [6] (setting [17]). Besides, the viability in [12] was 95.2% (inactive); in assay [13], 97.6% (inactive). For the same compound, in assay [2], the Her2 level was 87.5% (inactive). In addition, the differential viability (reversal) in assay [6] (H69AR cells + 2 uM doxorubicin) was 7.94% (inactive). The values for the inhibition in [7], in assay [8] and in assay [14] were -0.13% (inactive), 30.2% (active) and 2.08% (inactive), respectively. The figures for the growth inhibition in assay [9] and in [10] were -18% (inactive) and -20.2% (inactive), respectively. In addition, the viability increase in assay [11] was 0.98% (inactive). In addition, in [15], the RAM network inhibition is 2.15% (inactive).
In the case of `Cc1c(NC(=O)C2CCCCN2S(=O)(=O)c2ccc(Cl)cc2)c(=O)n(-c2ccccc2)n1C` (stereo not drawn), the viability is 112% in assay [1]; 112% (inactive) in assay [3]; 90.1% (inactive) in assay [4]; 91.3% (inactive) in assay [5]; 98.2% in [6] (setting [16]); 91.3% in assay [6] (setting [17]). For the same compound, the viability in assay [12] is 96.9% (inactive); in [13], 103% (inactive). The Her2 level in assay [2] is 120% (inactive). In addition, the differential viability (reversal) in [6] (H69AR cells + 2 uM doxorubicin) was -6.92% (inactive). Also, the inhibition is -3.47% (inactive) in assay [7], -1% (inactive) in [8] and 0.76% (inactive) in assay [14]. The values for the growth inhibition in assay [9] and in [10] were -2.56% (inactive) and -1.4% (inactive), respectively. The viability increase in assay [11] was -1.13% (inactive). In addition, in assay [15], the RAM network inhibition was -0.87% (inactive).
With `CCc1cc2c(=O)c(-c3nc4ccccc4[nH]3)coc2c(CN2CCC(C)CC2)c1O`, the viability in [1] is 96%; in [3], 96% (inactive); in [4], 99.1% (inactive); in assay [5], 82.6% (inactive); in assay [6] (setting [16]), 82%; in [6] (setting [17]), 82.6%. Further, the viability in assay [12] is 92.3% (inactive); in assay [13] it was 85.6% (inactive). Besides, in assay [2], the Her2 level is 116% (inactive). Besides, the differential viability (reversal) in assay [6] (H69AR cells + 2 uM doxorubicin) is 0.66% (inactive). Moreover, the inhibition in assay [7] was -1.03% (inactive); in [8], 1.83% (inactive); in [14], -0.2% (inactive). Moreover, the values for the growth inhibition in [9] and in assay [10] were 6.25% (inactive) and 18.5% (inactive), respectively. The viability increase in assay [11] is -2.14% (inactive). For the same compound, the RAM network inhibition in assay [15] is -2.41% (inactive).
Consider `O=C1CCCCCC1C1(O)C(=O)Nc2ccccc21` (stereo not drawn), for which the viability was 100% in assay [1]; 100% (inactive) in assay [3]; 87.9% (inactive) in [4]; 95.7% (inactive) in [5]; 94.4% in [6] (setting [16]); 95.7% in [6] (setting [17]). Further, the viability was 99.7% (inactive) in assay [12] and 95% (inactive) in assay [13]. Further, the Her2 level in assay [2] was 96.5% (inactive). Moreover, the differential viability (reversal) in assay [6] (H69AR cells + 2 uM doxorubicin) is 1.21% (inactive). In addition, the inhibition in [7] was -4.68% (inactive); in [8], -1.67% (inactive); in assay [14], 1.43% (inactive). For the same compound, the growth inhibition is -0.65% (inactive) in assay [9] and -10.4% (inactive) in [10]. Also, the viability increase in [11] was -2.3% (inactive). Moreover, the RAM network inhibition in assay [15] was 1.29% (inactive).
`Cc1cc(C)c(NC(=O)Cn2cc3c(n2)CCCC3)c(C)c1`: the viability in assay [1] was 87.5%; in assay [3], 87.5% (inactive); in assay [4], 104% (inactive); in assay [5], 96.5% (inactive); in assay [6] (setting [16]), 100%; in assay [6] (setting [17]), 96.5%. Besides, the viability is 109% (inactive) in assay [12] and 94.9% (inactive) in [13]. In addition, the Her2 level in assay [2] was 103% (inactive). Besides, the differential viability (reversal) in [6] (H69AR cells + 2 uM doxorubicin) is -3.94% (inactive). In addition, the results for the inhibition in assay [7], in assay [8] and in assay [14] were -6% (inactive), 5.74% (inactive) and 2.3% (inactive), respectively. Besides, the growth inhibition was 6.13% (inactive) in assay [9] and 12.4% (inactive) in assay [10]. Moreover, in [11], the viability increase was -0.84% (inactive). In addition, in [15], the RAM network inhibition is 4.34% (inactive).
With `CC(=O)N(C(C)=O)c1ncc2c([nH]c3ccccc32)c1C#N`, the viability in assay [1] was 106%; in [3], 106% (inactive); in [4] it was 53.4% (inactive); in [5], 61.4% (inactive); in assay [6] (setting [16]) it was 81.9%; in assay [6] (setting [17]) it was 61.4%. Further, the results for the viability in assay [12] and in assay [13] were 66.9% (inactive) and 64.7% (inactive), respectively. In addition, the Her2 level in assay [2] was 95% (inactive). Also, the differential viability (reversal) in assay [6] (H69AR cells + 2 uM doxorubicin) is -20.5% (inactive). Besides, the inhibition is -8.13% (inactive) in [7], -7.26% (inactive) in assay [8] and 1.25% (inactive) in assay [14]. The growth inhibition is -10.9% (inactive) in [9] and -11.2% (inactive) in assay [10]. Further, the viability increase in [11] is -7.26% (inactive). The RAM network inhibition in assay [15] is 6.06% (inactive).
With `CC1CCN(S(=O)(=O)c2cccc(C(=O)Nc3ccccn3)c2)CC1`, the viability in assay [1] is 86%; in [3] it was 86% (inactive); in assay [4], 86.7% (inactive); in assay [5], 94.3% (inactive); in assay [6] (setting [16]) it was 96.8%; in assay [6] (setting [17]), 94.3%. The values for the viability in assay [12] and in assay [13] were 93.9% (inactive) and 97.7% (inactive), respectively. In addition, in [2], the Her2 level was 104% (inactive). Further, the differential viability (reversal) in [6] (H69AR cells + 2 uM doxorubicin) was -2.55% (inactive). Also, the inhibition in assay [7] was 4.1% (inactive); in assay [8], 1.83% (inactive); in [14], -0.08% (inactive). The growth inhibition is 8.12% (inactive) in [9] and 3.79% (inactive) in assay [10]. Further, the viability increase in assay [11] was -1.96% (inactive). The RAM network inhibition in assay [15] was 4.54% (inactive).
